# According to PubChem BioAssay:
# Several values for one entry are separate records, joined by “and”; a condition that tells them apart may be missing. Equal entries are not always repeated. Results filed as inconclusive are left out. Activity calls are given as the source filed them.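 The calls were made as follows, unless noted: active = compounds whose cell count with miR-34 switched on is under 0.7 times the count with it off; inactive = the rest.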
# Tests used:
# [1] = compounds altering circadian rhythm period length – cell-based, LOPAC library, luminescence reporter (AID 2774; call rule not given here;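 also: values are relative to mean of DMSO wells on each plate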); conditions: circadian reporter cells, at 7 µM, actives lie on both sides
# [2] = P. berghei load reduction in hepatocytes – cell-based, HepG2, luciferase luminescence, HepG2 viability, primary screen (AID 624349; in the data active = parasite load remaining mostly below about 12%, no sharp cut-off; inactive = mostly above about 10%;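 also: 100% = mean of DMSO negative control wells on the same plate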); conditions: P. berghei liver stage in HepG2, luciferase luminescence, concentration not given here; parasite load remaining: stronger effect = lower value; viability: measured here: HepG2 viability without parasites
# [3] = system: Hepatitis C virus NS3 helicase; assay: blockers of NS3h binding to ssDNA – biochemical, fluorescence polarization, LOPAC1280 library, primary screen (AID 687035; in the data active = inhibition above about 37%); conditions: Purified HCV NS3 helicase, Cy5-dT15 ssDNA binding fluorescence polarization; stronger effect = higher value; concentration not given here
# [4] = compounds altering Cy5-DNA-NS3h complex signal – biochemical, LOPAC1280, artefact control for HCV NS3 helicase inhibitor project (AID 687037; call rule not given here); conditions: Cy5-DNA-NS3h complex fluorescence interference counterscreen
# [5] = EMT-state selective cytotoxicity in co-culture – imaging, PC-3E GFP, TEM4-18 mCherry, primary screen (AID 1345086;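 active = compounds killing one labelled cell type while sparing the other, by normalised counts and ratio limits, not self-fluorescent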;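 as to all read-outs here: cells exposed to compound for 72 h before imaging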;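 as to red/green cell ratio (normalised): normalised mesenchymal count divided by normalised epithelial count so high means epithelial killing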); conditions: PC-3E GFP / TEM4-18 mCherry co-culture, imaging cell counts, at 1 µM; for red/green cell ratio (normalised): actives lie on both sides, counts scaled to control wells, 1 = unselective
# [6] = viability loss in pontine glioma line – cell-based, SU-DIPG-XIII, MIPE4.0, CellTiter-Glo, qHTS, dose response (AID 1347061; cut-off not given, nearly all actives have AC50 up to about 37 µM;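 also: cells exposed to compound for 48 hours before readout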); conditions: CellTiter-Glo ATP luminescence
# [7] = viability loss in pontine glioma line – cell-based, JHH-DIPG-1, MIPE4.0, CellTiter-Glo, qHTS, dose response (AID 1347062; cut-off not given, nearly all actives have AC50 up to about 27 µM); conditions: JHH-DIPG-1 viability, CellTiter-Glo ATP luminescence
# [8] = viability loss in pontine glioma line – cell-based, SU-DIPG-IV, MIPE4.0, CellTiter-Glo, qHTS, dose response (AID 1347063; cut-off not given, nearly all actives have AC50 up to about 30 µM;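 also: compound exposure lasted 48 hours before the viability readout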); conditions: CellTiter-Glo ATP luminescence
# [9] = growth inhibition of DIPG cells – cell-based, MIPE4.0 library, CellTiter-Glo luminescence, qHTS (AID 1347066; cut-off not given, nearly all actives have AC50 up to about 30 µM;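 also: cells exposed to compound for 48 hours before readout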); conditions: SU-DIPG-VI viability, CellTiter-Glo ATP luminescence
# [10] = viability loss with induced miR-34 in A549 – imaging, A549 dox-inducible miR-34, nuclei and caspase counts, primary screen (AID 1347080); conditions: A549 miR-34 inducible, Hoechst nuclei count, 48 h
# [11] = blockers of cellular phospholipid synthesis – cell-based, LOPAC library, screen 4, primary screen (AID 1347384; call rule not given here); conditions: animal cells, phospholipid biosynthesis inhibition screen; at 10 µM
# [12] = galactose survival enhancers in mitochondrial complex I cybrids – cell-based, galactose medium, ATP luminescence, primary screen (AID 1645843;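 active = z-score of at least 1.8 in each of two replicates, scored against plate mean and spread of sample wells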;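 also: positive z means more ATP and so rescue of galactose-driven cybrid death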); conditions: complex I mutant cybrid cells, 72 h, stronger effect = higher value
# [13] = measured here: epithelial PC-3E GFP cell survival
# [14] = measured here: mesenchymal TEM4-18 mCherry cell survival
# [15] = stronger effect = lower value, cell number ratio, induced over uninduced
# [16] = measured here: relative caspase fold change +Dox/-Dox
# [17] = measured here: total cells with miR-34 induction, stronger effect = lower value
# [18] = measured here: total cells without miR-34 induction
structure (smiles),measurement,setting,value
CC1=C(C(=O)O)N2C(=O)[C@@H](NC(=O)C(N)c3ccccc3)[C@H]2SC1 (stereo partly drawn),period change,[1],0.02 h (inactive)
same,parasite load remaining,[2],96% (inactive) and 49.4% (inactive)
same,viability,[2],72.1% and 86.5%
same,inhibition,[3],-4% (inactive)
same,fluorescence ratio (interference),[4],0.9 (inactive)
same,red/green cell ratio (normalised),[5],1.15 (inactive)
same,normalised cell number,[5]; [13],1.06
same,normalised cell number,[5]; [14],1.23
same,outcome,[6],inactive
same,outcome,[7],inactive
same,outcome,[8],inactive
same,outcome,[9],inactive
same,fold change,[10]; [15],1.03 (inactive) and 0.832 (inactive)
same,fold change,[10]; [16],1.45 and 2.29
same,cell count,[10]; [17],10100 and 11100
same,cell count,[10]; [18],9800 and 13300
same,outcome,[11],inactive
same,z-score,[12],0.41 (inactive)
O=C1SCN(Cc2ccccc2)CN1Cc1ccccc1,red/green cell ratio (normalised),[5],0.9 (inactive)
same,normalised cell number,[5]; [13],0.96
same,normalised cell number,[5]; [14],0.86
same,fold change,[10]; [15],0.983 (inactive)
same,fold change,[10]; [16],0.637
same,cell count,[10]; [17],8570
same,cell count,[10]; [18],8710
Cc1cc2nc3c(=O)[nH]c(=O)nc-3n(C[C@@H](O)[C@@H](O)[C@@H](O)COP(=O)(O)O)c2cc1C,red/green cell ratio (normalised),[5],1.01 (inactive)
same,normalised cell number,[5]; [13],1.03
same,normalised cell number,[5]; [14],1.04
same,fold change,[10]; [15],0.895 (inactive)
same,fold change,[10]; [16],1.15
same,cell count,[10]; [17],8530
same,cell count,[10]; [18],9530
C[C@@H]1CC2C3CCC4=CC(=O)C=C[C@]4(C)[C@@]3(F)[C@@H](O)C[C@]2(C)[C@H]1C(=O)CO (stereo partly drawn),red/green cell ratio (normalised),[5],1.08 (inactive)
same,normalised cell number,[5]; [13],1.08
same,normalised cell number,[5]; [14],1.16
same,fold change,[10]; [15],0.893 (inactive) and 0.821 (inactive)
same,fold change,[10]; [16],0.943 and 1.01
same,cell count,[10]; [17],6390 and 5470
same,cell count,[10]; [18],7160 and 6670
Nc1nc(NC2CC2)c2ncn(C3C=C[C@@H](CO)C3)c2n1 (stereo partly drawn),red/green cell ratio (normalised),[5],1.14 (inactive)
same,normalised cell number,[5]; [13],1.1
same,normalised cell number,[5]; [14],1.26
same,fold change,[10]; [15],0.995 (inactive)
same,fold change,[10]; [16],0.706
same,cell count,[10]; [17],8880
same,cell count,[10]; [18],8920
CC(C)(O)c1ccccc1CC[C@@H](SC1(CC(=O)O)CC1)c1cccc(/C=C/c2ccc3ccc(Cl)cc3n2)c1,red/green cell ratio (normalised),[5],1.02 (inactive)
same,normalised cell number,[5]; [13],1.13
same,normalised cell number,[5]; [14],1.16
same,fold change,[10]; [15],0.955 (inactive)
same,fold change,[10]; [16],0.641
same,cell count,[10]; [17],9020
same,cell count,[10]; [18],9450
CC1(C)O[C@@H]2CC3C4CCC5=CC(=O)C=C[C@]5(C)C4[C@@H](O)C[C@]3(C)[C@]2(C(=O)CO)O1 (stereo partly drawn),red/green cell ratio (normalised),[5],0.93 (inactive)
same,normalised cell number,[5]; [13],1.22
same,normalised cell number,[5]; [14],1.14
same,fold change,[10]; [15],0.861 (inactive)
same,fold change,[10]; [16],1.01
same,cell count,[10]; [17],5940
same,cell count,[10]; [18],6900
CC(=O)c1ccc2c(c1)Sc1ccccc1N2CCCN1CCN(CCO)CC1,red/green cell ratio (normalised),[5],1.02 (inactive)
same,normalised cell number,[5]; [13],1.21
same,normalised cell number,[5]; [14],1.23
same,fold change,[10]; [15],0.952 (inactive)
same,fold change,[10]; [16],0.758
same,cell count,[10]; [17],8860
same,cell count,[10]; [18],9300
Cc1oc(=O)oc1CN1CCN(c2cc3c(cc2F)c(=O)c(C(=O)O)c2n3C(C)C2)CC1 (stereo not drawn),red/green cell ratio (normalised),[5],0.94 (inactive)
same,normalised cell number,[5]; [13],0.97
same,normalised cell number,[5]; [14],0.91
same,fold change,[10]; [15],0.994 (inactive)
same,fold change,[10]; [16],0.87
same,cell count,[10]; [17],9060
same,cell count,[10]; [18],9120
COc1cc(O)cc(C(=O)c2ccccc2)c1S(=O)(=O)O,red/green cell ratio (normalised),[5],1 (inactive)
same,normalised cell number,[5]; [13],1.17
same,normalised cell number,[5]; [14],1.18
same,fold change,[10]; [15],0.973 (inactive)
same,fold change,[10]; [16],0.886
same,cell count,[10]; [17],9730
same,cell count,[10]; [18],10000
CC1(C)S[C@@H]2[C@H](NC(=O)[C@H](C(=O)O)c3cccs3)C(=O)N2[C@H]1C(=O)O,red/green cell ratio (normalised),[5],0.96 (inactive)
same,normalised cell number,[5]; [13],1.05
same,normalised cell number,[5]; [14],1.01
same,fold change,[10]; [15],0.949 (inactive)
same,fold change,[10]; [16],0.673
same,cell count,[10]; [17],9210
same,cell count,[10]; [18],9700
CC(C)C/C=C/C=C\C(=O)N[C@@H](CC(N)=O)C(=O)N[C@@H]1C(=O)N[C@H](c2ccc(O)cc2)C(=O)N[C@H](CCCN)C(=O)N[C@H]([C@H](C)O)C(=O)N[C@@H](c2ccc(O)cc2)C(=O)N[C@H](c2ccc(O)cc2)C(=O)N[C@@H]([C@H](C)O)C(=O)N[C@@H](Cc2ccccc2)C(=O)N[C@H](CCCN)C(=O)N[C@@H](c2ccc(O[C@@H]3O[C@H](CO)[C@H](O)[C@@H](O)[C@@H]3O[C@@H]3O[C@H](CO)[C@@H](O)[C@H](O)[C@H]3O)cc2)C(=O)NC(C(C)O)C(=O)N[C@@H](c2ccc(O)cc2)C(=O)NCC(=O)N[C@@H](CC(C)C)C(=O)N[C@H](C)C(=O)N[C@@H](c2ccc(O)c(Cl)c2)C(=O)O[C@@H]1C(N)=O (stereo partly drawn),red/green cell ratio (normalised),[5],0.89 (inactive)
same,normalised cell number,[5]; [13],1.04
same,normalised cell number,[5]; [14],0.93
same,fold change,[10]; [15],0.899 (inactive)
same,fold change,[10]; [16],0.946
same,cell count,[10]; [17],8820
same,cell count,[10]; [18],9820
O=C(O)CCCN1CCN([C@H](c2ccccc2)c2ccc(Cl)cc2)CC1,red/green cell ratio (normalised),[5],0.97 (inactive)
same,normalised cell number,[5]; [13],1.14
same,normalised cell number,[5]; [14],1.11
same,fold change,[10]; [15],0.876 (inactive)
same,fold change,[10]; [16],0.778
same,cell count,[10]; [17],8580
same,cell count,[10]; [18],9800
CCN(CC)C(=O)C1(c2ccccc2)CC1CN (stereo not drawn),red/green cell ratio (normalised),[5],0.9 (inactive)
same,normalised cell number,[5]; [13],1.08
same,normalised cell number,[5]; [14],0.98
same,fold change,[10]; [15],0.92 (inactive)
same,fold change,[10]; [16],0.893
same,cell count,[10]; [17],8180
same,cell count,[10]; [18],8890
CC(=O)Oc1cc2c(s1)CCN([C@H](C(=O)C1CC1)c1ccccc1F)C2,red/green cell ratio (normalised),[5],1.12 (inactive)
same,normalised cell number,[5]; [13],0.87
same,normalised cell number,[5]; [14],0.98
same,fold change,[10]; [15],0.848 (inactive)
same,fold change,[10]; [16],0.716
same,cell count,[10]; [17],7480
same,cell count,[10]; [18],8810
CCCCCOC(=O)Nc1nc(=O)n(C2O[C@H](C)[C@@H](O)[C@H]2O)cc1F (stereo partly drawn),red/green cell ratio (normalised),[5],1.41 (inactive)
same,normalised cell number,[5]; [13],0.48
same,normalised cell number,[5]; [14],0.68
same,fold change,[10]; [15],0.954 (inactive)
same,fold change,[10]; [16],0.897
same,cell count,[10]; [17],8840
same,cell count,[10]; [18],9270
